Calls of active or inactive are those of the source. Calls follow the shape of the dose curve; as a rule, active = well fitted curve in the direction sought with a large enough effect; inconclusive = small, poorly fitted or top-dose-only effect, or effect the other way, or another doubt; inactive = no such curve, though single readings can be large or run the other way.
These molecules were tested against Pyruvate kinase PKLR (Homo sapiens) (UniProt P30613) (assay: Secondary Concentration-Response Assay for Activators of Human Liver Pyruvate Kinase: for Probe SAR). Details: purified hPK-L, ATP production, Kinase-Glo luminescence; series mostly up to 58.3 µM.
Sequence of Pyruvate kinase PKLR (Homo sapiens) (P30613 whole entry, looked up): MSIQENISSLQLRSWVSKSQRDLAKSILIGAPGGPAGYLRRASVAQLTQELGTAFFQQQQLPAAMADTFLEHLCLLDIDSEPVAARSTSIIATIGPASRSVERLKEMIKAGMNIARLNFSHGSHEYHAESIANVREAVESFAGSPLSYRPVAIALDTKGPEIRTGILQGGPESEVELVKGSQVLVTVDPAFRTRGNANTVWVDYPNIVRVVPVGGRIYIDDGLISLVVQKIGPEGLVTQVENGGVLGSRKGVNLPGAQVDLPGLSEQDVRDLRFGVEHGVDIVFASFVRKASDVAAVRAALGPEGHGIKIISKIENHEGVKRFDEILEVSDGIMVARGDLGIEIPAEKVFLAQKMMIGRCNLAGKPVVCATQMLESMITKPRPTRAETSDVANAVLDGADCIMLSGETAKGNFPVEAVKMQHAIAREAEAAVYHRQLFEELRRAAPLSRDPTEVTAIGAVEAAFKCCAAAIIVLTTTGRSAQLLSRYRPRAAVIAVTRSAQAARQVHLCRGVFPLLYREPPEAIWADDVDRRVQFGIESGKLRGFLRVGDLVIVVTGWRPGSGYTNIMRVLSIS
In short: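 Luciferase-coupled luminescence (Kinase-Glo) reports ATP made by 0.1 nM hPK-L from 0.5 mM PEP (at Km) and 0.1 mM ADP (about 10-fold below Km); pH 7.2 imidazole buffer, 1 h room temperature, in concentration-response format.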

outcome, inactive:
COc1ccc(-c2nc3ccccn3c2Nc2ccccc2C)cc1
O=C1CCc2cc(S(=O)(=O)Nc3ccc4ccccc4c3)ccc2N1
COc1ccc(NS(=O)(=O)c2ccc3c(c2)CCC(=O)N3)cc1
O=C1CCc2cc(S(=O)(=O)Nc3cccc(C(F)(F)F)c3)ccc2N1
Cc1cc(NS(=O)(=O)c2ccc3c(c2)CCC(=O)N3)ccc1F
O=C1CCc2cc(S(=O)(=O)Nc3cccc(Cl)c3)ccc2N1
Cc1nc(-c2ccc(S(=O)(=O)Nc3ccc(C)c(C)c3)s2)cs1
O=S1(=O)N=C(Oc2cccc(Cl)c2)c2ccccc21
Cc1ccc(NS(=O)(=O)c2ccc3c(c2)CC(=O)N3)cc1C
O=C1CCc2cc(S(=O)(=O)Nc3ccc4c(c3)OCCO4)ccc2N1
CSc1cc2c(s1)c1cnn(Cc3cccc(N)c3)c(=O)c1n2C
CC(C)Nc1cccc(S(=O)(=O)N2CCCN(S(=O)(=O)c3ccc4c(c3)OCCO4)CC2)c1
Cc1ccc(NS(=O)(=O)c2ccc3c(c2)NC(=O)CO3)cc1C
O=C1CCc2cc(S(=O)(=O)Nc3cccc(Oc4ccccc4)c3)ccc2N1

From PubChem BioAssay AID2535 (National Center for Advancing Translational Sciences (NCATS), 2010)
